KOR antag MB: blocks the human kappa opioid receptor, Maybridge compounds | P41145 | OPRK1 cells, antagonist mode, fluorescence readout | inhibition, % at 9 µM | 16,000 compounds, 0.4% hits; in the data active means inhibition above about 50%
PME-1 Maybridge: inhibitors of human PME-1 in Maybridge library; inhibition, % at 9 µM; 16,000 compounds, 0.5% hits; recombinant PME-1, FP-Rh probe fluorescence polarization; Q9Y570; in the data active means inhibition above about 30%
Target sequence (Q9Y570 whole entry, looked up): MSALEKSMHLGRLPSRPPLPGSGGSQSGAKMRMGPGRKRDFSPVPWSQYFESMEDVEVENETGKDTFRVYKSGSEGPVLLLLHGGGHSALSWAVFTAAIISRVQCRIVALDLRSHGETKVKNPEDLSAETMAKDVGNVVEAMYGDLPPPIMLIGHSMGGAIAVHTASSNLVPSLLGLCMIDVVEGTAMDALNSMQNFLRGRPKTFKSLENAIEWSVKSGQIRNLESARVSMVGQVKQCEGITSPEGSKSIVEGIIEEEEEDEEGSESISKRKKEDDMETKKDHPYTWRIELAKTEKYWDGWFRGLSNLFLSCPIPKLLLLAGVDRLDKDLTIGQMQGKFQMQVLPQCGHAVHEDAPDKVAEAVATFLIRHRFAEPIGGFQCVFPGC
NOTCH ag: agonists of NOTCH signaling; activation, % at 2.5 µM; 15,000 compounds, 0.4% hits; NOTCH signaling luciferase reporter cells, luminescence; AID 434982; in the data active means activation above about 2.2%
luminol inh ctr: counter-screen for Nox1 inhibitors: inhibitors of luminol chemiluminescence; HRP/luminol/H2O2 chemiluminescence counterscreen; inhibition, % at 6.7 µM; 16,000 compounds, 0.4% hits; further: reference of the scale not given here
S1P1 ag: S1P1 (human) receptor agonism. S1P1 agonist cell-based reporter assay. activation, % at 4.5 µM. 16,000 compounds, 1.5% hits. AID 1044; in the data active means activation above about 80%
Nox1 inh: blocks human NADPH oxidase 1 activity | Q9Y5S8 | HT29 cells, luminol chemiluminescence ROS | 16,000 compounds, 0.81% hits | inhibition, % at 6.7 µM
Large screens that a line does not name were inactive. Only some compounds are listed: those with a hit (about 4% of all), similar ones and a draw of the others. Unless noted, no stated cut-off is given here; in the data, active means inhibition above about 75%; inactive means the rest.

O=S(=O)(CCN1CCC(n2cccc2)CC1)c1ccc(F)cc1	none
N#C/C(=N\Nc1ccc(C(F)(F)F)cc1)S(=O)(=O)c1cccs1	S1P1 ag 110
CCOC(=O)COc1cccc([N+](=O)[O-])c1	NOTCH ag 3.0
O=C(COc1ccc(C2SCCS2)cc1)Nc1cc(Cl)cc(Cl)c1	PME-1 Maybridge 124
COc1cccc(/C=C(\C#N)c2ccc([N+](=O)[O-])cc2)c1OC	KOR antag MB 69
COC(=O)c1cc(-c2ccc(OC)cc2)c(-c2ccc(OC)cc2)s1	KOR antag MB 78
CCOc1c(NN(C)C)c(=O)c1=O	luminol inh ctr 102
O=C(OC1OCCOC1OC(=O)c1ccc([N+](=O)[O-])cc1)c1ccc([N+](=O)[O-])cc1 (centres undefined)	none
COC(=O)c1scc(C#N)c1N	none
COc1ccc(C(=O)CC(C(=O)c2ccccc2)c2ccccc2)cc1 (centres undefined)	S1P1 ag 102
CN(C)/C=C/C(=O)C12CC3CC(CC(C3)C1)C2	none
CC1CN(c2ccc(NC(=S)NN)cc2)CC(C)O1 (centres undefined)	Nox1 inh 102
CC(Oc1ccccc1-c1ccccc1)c1n[nH]c(=S)n1C (centres undefined)	luminol inh ctr 94 (no result: NOTCH ag)
Cc1ccc(CSc2nnc(-c3cnccn3)s2)cc1	S1P1 ag 93
Nc1nc(NCc2ccccc2OC(F)(F)F)n[nH]1	Nox1 inh 88
N#C/C(=N\Nc1ccc(F)cc1)C(=O)c1ccc(Cl)cc1	S1P1 ag 103
COc1ccc(OC(=O)c2ccc3ncccc3c2)cc1	Nox1 inh 92
O=C(Nc1ccccc1C(=O)NCCCn1ccnc1)c1ccc([N+](=O)[O-])o1	none
Cc1nccc(-c2cccc(NN=C(C#N)C#N)c2)n1	S1P1 ag 104
Cc1ccc2oc(=O)cc(CN3CCOCC3)c2c1	none
O=C(NCc1csc(-c2cccs2)n1)C1=Cc2ccccc2OC1	none
O=C(Nc1ccccn1)c1cc(-c2ccccc2)c(C(F)(F)F)s1	S1P1 ag 87
N#C/C(=C\Nc1ccc2c(c1)OCCO2)S(=O)(=O)c1cccs1	none
O=C(NCCc1ccccc1)c1ccc2ncccc2c1	none
O=[N+]([O-])c1cc(Br)cnc1Sc1n[nH]c(-c2ccccc2)n1	luminol inh ctr 99
Cc1cc(-n2c(=S)[nH]c3sc(C)c(C)c3c2=O)n(-c2ccccc2)n1	none
Clc1ccc(-c2noc(CSC3=NCC4CCCC4N3)n2)cc1 (centres undefined)	none
O=c1ccc([N+](=O)[O-])cn1C1CCCCO1 (centres undefined)	S1P1 ag 94
COC(=O)/C=C1\SC(=Nc2ccc(Cl)cc2)N(c2ccc(Cl)cc2)C1=O	KOR antag MB 65
Cc1nc(C(F)(F)F)ccc1C(=O)N1CCSCC1	none
CS(=O)(=O)Nc1ccc2[nH]cc(C#N)c2c1	none
CN(NC=C(C#N)C#N)c1ccccc1[N+](=O)[O-]	Nox1 inh 104
Cc1cc(S(=O)(=O)NNc2ncnc3cc(C(C)(C)C)sc23)c(C)cc1Cl	Nox1 inh 94
CCOC(=O)N/N=C/c1ccc(O)cc1	none
COC(=O)c1scc(C#N)c1N/N=C(\C#N)S(=O)(=O)c1cccs1	none
Cc1ccc(N(C)NC=C(C#N)C#N)nn1	none
O=C(COc1ccc(C2=NCCS2)cc1)Nc1ccc(Cl)cc1	none
Cn1c(CC#N)n[nH]c1=S	none
O=C(CC(C(=O)c1ccccc1)c1cccs1)c1ccc(Cl)cc1 (centres undefined)	none
Cc1ccc(-n2c(N)n[nH]c2=S)cc1	none
N#C/C(=N\O)C(=O)c1ccc(Cl)cc1	none
Cc1ccc([N+](=O)[O-])c(NS(=O)(=O)c2cc(Cl)c(Cl)cc2Cl)c1	S1P1 ag 87
COc1ccc(-c2cc(N)n(-c3ccc(Cl)c(Cl)c3)n2)cc1	none
CC(C)(C)N(OC(=O)c1ccccc1)C(=O)C(Cl)(Cl)Cl	none
CC(=O)Nc1cccc(OCCCNS(=O)(=O)c2ccc(Oc3cccc(Cl)c3C#N)cc2)c1	S1P1 ag 93
CSC(=NCCSC(C)(C)C)NS(=O)(=O)c1ccccc1	none
O=C(NNC(=O)c1ccccc1[N+](=O)[O-])c1cc2c(s1)-c1ccccc1CC2	NOTCH ag 2.4
O=[N+]([O-])c1cccc(-c2c[nH]c(=S)[nH]2)c1	none
CC(=O)/C(N=Nc1c(C)nn(C)c1C)=C(/C)O	none
COc1ccc(-c2n[nH]c(=S)n2-c2ccccc2Cl)cc1	none
COc1ccc(Cl)cc1NC(=O)Nc1ccc(N(C)C)cc1	Nox1 inh 99
CCn1c(-c2cc(-c3ccccc3)sc2N)n[nH]c1=S	Nox1 inh 98
COc1cc2ncnc(NNC(=O)c3cccs3)c2cc1OC	Nox1 inh 86
Cn1c(=O)c2c3nc4ccccc4cc3c(=O)n(C)c2n(C)c1=O	none
N#Cc1ccc(N2CCN(S(=O)(=O)c3ccccc3)CC2)nc1	NOTCH ag 3.4
Cc1cc(N=Nc2ccc(Cl)cc2)cc(CN2CCOCC2)c1O	S1P1 ag 95
O=S(=O)(NCCSCc1ccccc1Cl)c1c(Cl)sc(Cl)c1Br	none
CSC(=NC1CCCCNC1=O)NC#N (centres undefined)	none
Cc1nn(-c2ccccc2)nc1C(=O)NNC(=O)CSCc1cccc2ccccc12	S1P1 ag 89
O=[N+]([O-])c1cccc(-c2ccc(/C=N/NC(=S)NCc3ccco3)o2)c1	PME-1 Maybridge 36
N#Cc1c(Cl)cccc1Oc1ccc(S(=O)(=O)Nc2ccc(N3CCCCC3)cc2)cc1	none
CCn1c(=S)[nH]c2sc(C)c(C)c2c1=O	luminol inh ctr 90
COc1cc([N+](=O)[O-])c(OC)cc1SCc1n[nH]c(=S)n1-c1ccc(C)cc1	KOR antag MB 76
COc1cc(-c2nc(-c3ccccc3)c(-c3ccccc3)[nH]2)ccc1O	Nox1 inh 101
Cc1ccc(/C=C2\CSc3ccc(F)cc3C2=O)cc1	none
O=[N+]([O-])c1cc(C2SCCS2)ccc1SCc1ccco1	S1P1 ag 100
CC1(C)N=c2ccc([N+](=O)[O-])cc2=N1	PME-1 Maybridge 38
CSC(=NCc1c(N(C)C)cccc1N(C)C)NS(=O)(=O)c1ccccc1	S1P1 ag 95 (no result: NOTCH ag)
COc1cccc(C2Nc3ccccc3C(=O)N2NS(=O)(=O)c2ccc(C)cc2)c1O (centres undefined)	luminol inh ctr 99
Cc1c(OCc2ccc([N+](=O)[O-])cc2)ccc2c1OC(C)(C)C=C2	none
CCC(C#N)(c1ccccc1)c1ccc(N)cc1 (centres undefined)	none
O=C(Nc1ccc(Cl)cc1)Oc1ccc(-c2csnn2)cc1	luminol inh ctr 102
Fc1ccc(CSc2nnc(-c3ccncc3)s2)cc1	S1P1 ag 101
CC(=O)NC(Nc1ccccc1)(C(F)(F)F)C(F)(F)F	none
S=c1[nH]cc(-c2ccc(Br)cc2)[nH]1	Nox1 inh 98
O=[N+]([O-])c1cc(Cl)ccc1Sc1ccccc1NS(=O)(=O)c1ccc(F)cc1	PME-1 Maybridge 63
CCOC(=O)C1CCN(Cc2cccc(NC(=O)c3ccco3)c2)CC1	KOR antag MB 56
O=[N+]([O-])c1ccc(-c2ccc(/C=N/NC(=S)Nc3cccc(F)c3)o2)cc1	KOR antag MB 152
O=C(CSc1c(F)c(F)c(F)c(F)c1F)Nc1ccc(C2SCCS2)cc1	PME-1 Maybridge 147
